The structures appear in SMILES notation. “And” between values parts separate entries of the source, which are not always exact repeats. Equal values may be shown once. Records with an inconclusive call do not appear. Entries that show only a call come without a potency. Some structures have more than one record in an assay (separate samples or runs), and their calls can disagree. The source made the active and inactive calls. Calls follow the shape of the dose curve; as a rule, active = well fitted cell-killing curve with a large enough effect in the repeat runs; inconclusive = weak or mixed curves, or effect the other way; inactive = no such curve, though single readings can be large or run the other way.
Potency is read from the fitted curve at half-maximal effect.

A short description of the assay: qHTS assay to identify small molecule antagonists of the retinoid-related orphan receptor gamma (ROR-gamma) signaling pathway - cell viability counter screen (AID 1159520). Also: nearly all actives have a fitted effect of over 50% in size. To be noted: Tet-on RORgamma CHO cells viability, ATP luminescence, 16 h; series mostly up to 92.4 µM; activity, negative = cytotoxicity: at the top concentration. An excerpt:
U.S. Tox21 Program National Center for Advancing Translational Sciences [NCATS] NIH Chemical Genomics Center [NCGC] U.S. Environmental Protection Agency [EPA] National Institutes of Environmental Health Sciences [NIEHS] National Toxicology Program [NTP] U.S. Food and Drug Administration [FDA] Tox21 Assay Overview: Nuclear steroid hormone receptors are involved in many biological processes including inflammatory responses, cell proliferation, and apoptosis. Environmental factors or compounds disrupting these nuclear receptor pathways and gene expression may promote susceptibility to immunotoxicants and autoimmune diseases. One important group of these expression factors are the retinoid-related orphan receptors. To assess compounds that may interfere with the retinoid-related orphan receptor gamma (ROR-gamma) transcription factor, a cell-based luciferase assay was used. The CHO cell-based assay utilizes a TET-inducible ROR expression factor and ROR response element-LUC reporter gene. Reporter gene activity was induced using Doxycycline Hyclate and measured after 16 hr incubation. Tet-on ROR gamma CHO cells were used to screen against the Tox21 10K compound library for cytotoxicity by measuring the viability of the cells based on the quantitation of the ATP.
Tox21 Assay Protocol Summary: Tet-on ROR gamma CHO cells were dispensed at 1,000 cells in 4 uL of culture medium per well into white wall/solid bottom 1536-well plates using a Multidrop Combi (Thermo Scientific, Waltham, MA) dispenser. Following incubation at 37 C and 5% CO2 for 4 hr, 23 nL of compounds dissolved in DMSO, positive controls or DMSO only were transferred by a Pintool station (Kalypsys, San Diego, CA) and after 2 hr incubation at 37 C, one ul of 1 uM (final concentration) of Doxycycline Hyclate was added to all the wells by using a Flying Reagent Dispenser (FRD) (Aurora Discovery, San Diego, CA). After 16 hr incubation at 37 C and 5% CO2, 5 uL of CellTiter-Glo reagent (Promega Corporation, Madison, WI) was added to each assay plate using FRD. After 30 min incubation at room temperature, luminescence was quantified on a ViewLux plate reader (Perkin Elmer, Waltham, MA).
Take `CC(=O)Oc1ccccc1C(=O)Nc1ncc([N+](=O)[O-])s1`: the Potency was 3.93 µM (active) and 5.31 µM (active).

As for `CC1=CC2C3CC(C=C3C)C2C1` (stereo not given), the Potency entry was “inactive”.

With `c1ccc(Nc2ccccc2)cc1`, the Potency is 54.4 µM (active) and inactive.

`Cc1c(OCC(F)(F)F)ccnc1CS(=O)c1nc2ccccc2[nH]1` (stereo not given): the Potency entry is “inactive”.

`CCCCCCCCCCCO`: the Potency entry was “inactive”.

`COc1ccccc1/C=C/C=O`: the Potency result is “inactive”.

Take `COC(=O)C1=C(C)NC(C)=C(C(=O)OCCN(C)Cc2ccccc2)C1c1cccc([N+](=O)[O-])c1` (stereo not given): the Potency was 60.8 µM (active).

In the case of `Cc1c(C(N)=O)cc([N+](=O)[O-])cc1[N+](=O)[O-]`, the Potency result was “inactive”.

As to `COC(=O)CCC(=O)OC`, the Potency entry was “inactive”.

Take `CCCCC(CC)COCC1CO1` (stereo not given): the Potency entry was “inactive”.

On to `CC(=O)C1(C)CC2=C(CCCC2(C)C)CC1C` (stereo not given), for which the Potency result was “inactive”.

For the compound `Nc1ccccc1N`, the Potency result was “inactive”.

Turning to `O=C(/C=C/c1ccccc1)OCc1ccccc1`, the Potency result was “inactive”.

For `O=[N+]([O-])c1ccc2c(c1)Cc1ccccc1-2`, the Potency result is “inactive”.

`c1ccncc1`: the Potency result is “inactive”.

Regarding `C[C@]12CC[C@H]3[C@@H](CCC4=CC(=O)CC[C@@]43C)[C@@H]1CC[C@@H]2C(=O)CO`, the Potency result is “inactive”.

On to `CN(C)C(=N)N=C(N)N`, for which the Potency entry is “inactive”.

Regarding `COc1ccc(C(=O)CC(=O)c2ccc(C(C)(C)C)cc2)cc1`, the Potency entry was “inactive”.

Consider `Cc1ccc(C(=O)c2cc(O)c(O)c([N+](=O)[O-])c2)cc1`, for which the Potency result is “inactive”.

For the compound `CC(=O)CC/C=C(\C)CCC=C(C)C`, the Potency entry was “inactive”.

Consider `O=C=Nc1ccc(Cc2ccc(N=C=O)cc2)cc1`, for which the Potency result was “inactive”.

Consider `O=P(O)(O)O`, for which the Potency result is “inactive”.

`c1cc(-c2ccncc2)ccn1`: the Potency entry is “inactive”.

As for `COC(C)COC(C)COC(C)CO` (stereo not given), the Potency result is “inactive”.

Regarding `CC1=CCC(C(C)(C)O)CC1` (stereo not given), the Potency entry was “inactive”.

With `CC(C)OC=O`, the Potency entry is “inactive”.

In the case of `c1cc(N(CC2CO2)CC2CO2)ccc1OCC1CO1` (stereo not given), the Potency result is “inactive”.

Consider `CCOC(=O)C(C#N)=C(c1ccccc1)c1ccccc1`, for which the Potency entry is “inactive”.

Consider `O=C(c1ccccc1)c1ccc(O)cc1O`, for which the Potency result is “inactive”.

On to `COc1cccc2c1C(=O)c1c(O)c3c(c(O)c1C2=O)C[C@@](O)(C(=O)CO)C[C@@H]3O[C@H]1C[C@H](N)[C@H](O)[C@H](C)O1`, for which the Potency result was “inactive and 26.6 µM (active)”.

Take `CCCC(=O)O`: the Potency result is “inactive”.

For `CC(CCC(=O)O)(c1ccc(O)cc1)c1ccc(O)cc1`, the Potency entry was “inactive”.

As for `Cc1cccc(N(C)C(=S)Oc2ccc3ccccc3c2)c1`, the “activity, negative = cytotoxicity” value was -6.89% [at 42.5 µM] (inactive).

Regarding `O=CCc1ccccc1`, the Potency result is “inactive”.

For `Nc1ncn([C@@H]2O[C@H](CO)[C@@H](O)[C@H]2O)c(=O)n1`, the Potency was 3.44 µM (active) and 4.22 µM (active).

Consider `O=CCCCC=O`, for which the Potency is 61.1 µM (active).

For `CC(C)OC(=O)C(C)(C)Oc1ccc(C(=O)c2ccc(Cl)cc2)cc1`, the Potency result is “inactive”.

As to `NNc1ccc(C(=O)O)cc1`, the Potency entry was “inactive”.

As for `C#C[C@]1(O)CC[C@H]2[C@@H]3CCc4cc(OC)ccc4[C@H]3CC[C@@]21C`, the Potency entry is “inactive”.

With `CCCCC(CC)COC(=O)c1ccc(N(C)C)cc1` (stereo not given), the Potency result is “inactive”.
